# Source: PubChem BioAssay AID1159580 (chemical genetic matrix, 2015)
# Out of some 5,500 compounds screened, about 2,000 (36%) were called active. Not shown: some 18% with an inconclusive outcome. This is one part of the list. Unmarked numbers belong to inactive results. Cut-off read from the data, not from the text of the source: active = normalized growth mostly below about 0.91 (no sharp cut-off); inconclusive = no clear call, values can overlap the other calls; inactive = mostly above about 0.92.
# Test: chemical genetic growth profiling, strain panel (AID 1159580);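 note: tested at 20 µM; growth read once vehicle control cultures reached saturation at 30 °C; 1 = growth at the plate median or of vehicle wells; lower values mean less growth of the strain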
# Conditions: growth OD
# [1] = S. cerevisiae deletion strains, locus YJR075W, strain HOC1, hits give low values
# [2] = S. cerevisiae deletion strains, locus YMR307W, strain GAS1, hits give low values
# [3] = S. cerevisiae deletion strains, locus YNL128W, strain TEP1, hits give low values
# [4] = S. cerevisiae deletion strains, locus YNL322C, strain KRE1, hits give low values
# [5] = S. cerevisiae deletion strains, locus YPL055C, strain LGE1, hits give low values
# [6] = S. cerevisiae deletion strains, locus YPL241C, strain CIN2, hits give low values
# [7] = S. cerevisiae deletion strains, locus YDL101C, strain DUN1, hits give low values
# [8] = S. cerevisiae deletion strains, locus YHR030C, strain SLT2, hits give low values
structure (smiles),measurement,setting,value
CCCn1c(=O)c2[nH]c(-c3ccc(OCC(=O)NCCN)cc3)nc2n(CCC)c1=O,normalized growth,"S. cerevisiae deletion strains, locus YAL040C, strain CLN3, hits give low values",1.05
same,normalized growth,"S. cerevisiae deletion strains, locus YCL061C, strain MRC1 (second series), hits give low values",0.984
same,normalized growth,"S. cerevisiae deletion strains, locus YDR363W, strain ESC2, hits give low values",0.983
same,normalized growth,"S. cerevisiae deletion strains, locus YER002W, strain NOP16, hits give low values",0.986
same,normalized growth,[1],0.99
same,normalized growth,[2],1.01
same,normalized growth,[3],0.973
same,normalized growth,"S. cerevisiae deletion strains, locus YNL175C, strain NOP13, hits give low values",0.98
same,normalized growth,"S. cerevisiae deletion strains, locus YNL197C, strain WHI3, hits give low values",0.977
same,normalized growth,"S. cerevisiae deletion strains, locus YNL224C, strain SQS1, hits give low values",0.999
same,normalized growth,[4],0.95
same,normalized growth,"S. cerevisiae deletion strains, locus YOR083W, strain WHI5 (second series), hits give low values",0.984
same,normalized growth,[5],0.973
same,normalized growth,[6],0.985
CSc1cccc(N2C(=O)CC(c3c(Cl)cccc3Cl)CC2=O)c1,normalized growth,"S. cerevisiae deletion strains, locus YAR019C, strain CDC15, hits give low values",0.99
same,normalized growth,"S. cerevisiae deletion strains, locus YBL105C, strain PKC1, hits give low values",0.98
same,normalized growth,"S. cerevisiae deletion strains, locus YBR135W, strain CKS1, hits give low values",0.987
same,normalized growth,"S. cerevisiae deletion strains, locus YBR136W, strain MEC1, hits give low values",0.989
same,normalized growth,"S. cerevisiae deletion strains, locus YBR160W, strain CDC28, hits give low values",0.989
same,normalized growth,"S. cerevisiae deletion strains, locus YDL017W, strain CDC7, hits give low values",0.99
same,normalized growth,"S. cerevisiae deletion strains, locus YDL028C, strain MPS1, hits give low values",0.997
same,normalized growth,[7],0.987
same,normalized growth,"S. cerevisiae deletion strains, locus YDL108W, strain KIN28, hits give low values",0.988
same,normalized growth,"S. cerevisiae deletion strains, locus YDL132W, strain cdc53, hits give low values",0.982
same,normalized growth,"S. cerevisiae deletion strains, locus YDL214C, strain PRR2, hits give low values",0.997
same,normalized growth,"S. cerevisiae deletion strains, locus YDR052C, strain DBF4, hits give low values",0.988
same,normalized growth,"S. cerevisiae deletion strains, locus YDR054C, strain cdc34, hits give low values",0.983
same,normalized growth,"S. cerevisiae deletion strains, locus YDR226W, strain ADK1, hits give low values",0.983
same,normalized growth,"S. cerevisiae deletion strains, locus YDR477W, strain SNF1, hits give low values",0.992
same,normalized growth,"S. cerevisiae deletion strains, locus YER123W, strain YCK3, hits give low values",0.975
same,normalized growth,"S. cerevisiae deletion strains, locus YER133W, strain GLC7, hits give low values",0.993
same,normalized growth,"S. cerevisiae deletion strains, locus YFL009W, strain cdc4, hits give low values",0.966
same,normalized growth,"S. cerevisiae deletion strains, locus YFL029C, strain CAK1, hits give low values",0.986
same,normalized growth,"S. cerevisiae deletion strains, locus YFR003C, strain YPI1, hits give low values",0.983
same,normalized growth,"S. cerevisiae deletion strains, locus YFR019W, strain FAB1, hits give low values",0.971
same,normalized growth,"S. cerevisiae deletion strains, locus YFR028C, strain CDC14, hits give low values",0.986
same,normalized growth,"S. cerevisiae deletion strains, locus YGR040W, strain KSS1, hits give low values",0.987
same,normalized growth,"S. cerevisiae deletion strains, locus YGR052W, strain FMP48, hits give low values",1.02
same,normalized growth,"S. cerevisiae deletion strains, locus YGR092W, strain DBF2, hits give low values",0.985
same,normalized growth,[8],0.894
same,normalized growth,"S. cerevisiae deletion strains, locus YHR079C, strain IRE1, hits give low values",0.904
same,normalized growth,"S. cerevisiae deletion strains, locus YHR082C, strain KSP1, hits give low values",0.948
same,normalized growth,"S. cerevisiae deletion strains, locus YHR205W, strain SCH9, hits give low values",0.916
same,normalized growth,"S. cerevisiae deletion strains, locus YIL147C, strain SLN1, hits give low values",0.996
same,normalized growth,"S. cerevisiae deletion strains, locus YJL095W, strain BCK1, hits give low values",0.956
same,normalized growth,"S. cerevisiae deletion strains, locus YJL128C, strain PBS2, hits give low values",0.955
same,normalized growth,"S. cerevisiae deletion strains, locus YJL157C, strain FAR1, hits give low values",0.985
same,normalized growth,"S. cerevisiae deletion strains, locus YJR016C, strain ILV3, hits give low values",0.987
same,normalized growth,"S. cerevisiae deletion strains, locus YJR066W, strain TOR1 (second series), hits give low values",0.566 (active)
same,normalized growth,"S. cerevisiae deletion strains, locus YJR066W, strain TOR1, hits give low values",0.908
same,normalized growth,"S. cerevisiae deletion strains, locus YKL048C, strain ELM1, hits give low values",0.995
same,normalized growth,"S. cerevisiae deletion strains, locus YKL067W, strain YNK1, hits give low values",0.992
same,normalized growth,"S. cerevisiae deletion strains, locus YKL101W, strain HSL1, hits give low values",0.993
same,normalized growth,"S. cerevisiae deletion strains, locus YKL193C, strain SDS22, hits give low values",0.985
same,normalized growth,"S. cerevisiae deletion strains, locus YKL203C, strain TOR2, hits give low values",1.04
same,normalized growth,"S. cerevisiae deletion strains, locus YLR113W, strain HOG1, hits give low values",0.889
same,normalized growth,"S. cerevisiae deletion strains, locus YLR133W, strain CKI1, hits give low values",1
same,normalized growth,"S. cerevisiae deletion strains, locus YLR403W, strain SFP1, hits give low values",0.946
same,normalized growth,"S. cerevisiae deletion strains, locus YML070W, strain DAK1, hits give low values",0.995
same,normalized growth,"S. cerevisiae deletion strains, locus YMR001C, strain CDC5, hits give low values",0.992
same,normalized growth,"S. cerevisiae deletion strains, locus YMR205C, strain PFK2 (second series), hits give low values",0.997
same,normalized growth,"S. cerevisiae deletion strains, locus YMR277W, strain FCP1, hits give low values",0.983
same,normalized growth,"S. cerevisiae deletion strains, locus YNL006W, strain LST8, hits give low values",0.996
same,normalized growth,"S. cerevisiae deletion strains, locus YNL020C, strain ARK1, hits give low values",0.993
same,normalized growth,"S. cerevisiae deletion strains, locus YNL161W, strain CBK1, hits give low values",0.981
same,normalized growth,"S. cerevisiae deletion strains, locus YNL183C, strain NPR1, hits give low values",0.947
same,normalized growth,"S. cerevisiae deletion strains, locus YNL207W, strain RIO2, hits give low values",0.993
same,normalized growth,"S. cerevisiae deletion strains, locus YNL222W, strain SSU72, hits give low values",0.981
same,normalized growth,"S. cerevisiae deletion strains, locus YNL307C, strain MCK1 (second series), hits give low values",0.988
same,normalized growth,"S. cerevisiae deletion strains, locus YOL078W, strain AVO1, hits give low values",0.993
same,normalized growth,"S. cerevisiae deletion strains, locus YOL136C, strain PFK27, hits give low values",0.976
same,normalized growth,"S. cerevisiae deletion strains, locus YOR061W, strain CKA2, hits give low values",0.994
same,normalized growth,"S. cerevisiae deletion strains, locus YOR119C, strain RIO1, hits give low values",1
same,normalized growth,"S. cerevisiae deletion strains, locus YOR231W, strain MKK1, hits give low values",0.918
same,normalized growth,"S. cerevisiae deletion strains, locus YOR329C, strain SCD5, hits give low values",0.985
same,normalized growth,"S. cerevisiae deletion strains, locus YPL031C, strain PHO85, hits give low values",0.989
same,normalized growth,"S. cerevisiae deletion strains, locus YPL153C, strain RAD53, hits give low values",0.97
same,normalized growth,"S. cerevisiae deletion strains, locus YPL204W, strain HRR25, hits give low values",0.981
same,normalized growth,"S. cerevisiae deletion strains, locus YPL209C, strain IPL1, hits give low values",0.989
same,normalized growth,"S. cerevisiae deletion strains, locus YPL256C, strain CLN2, hits give low values",0.924
same,normalized growth,"S. cerevisiae deletion strains, locus YPR025C, strain CCL1, hits give low values",0.986
same,normalized growth,"S. cerevisiae deletion strains, locus YPR106W, strain ISR1, hits give low values",0.979
same,normalized growth,"S. cerevisiae deletion strains, locus YPR111W, strain DBF20, hits give low values",0.977
same,normalized growth,"S. cerevisiae deletion strains, strain NNK1, hits give low values",0.983
same,normalized growth,"S. cerevisiae deletion strains, strain TSCII, hits give low values",0.982
O=C(CC(Nc1ccccc1)c1ccccc1)C1CC1 (stereo not given),normalized growth,"S. cerevisiae deletion strains, locus YAL013W, strain DEP1, hits give low values",1
same,normalized growth,"S. cerevisiae deletion strains, locus YBR229C, strain ROT2, hits give low values",0.99
same,normalized growth,"S. cerevisiae deletion strains, locus YCL061C, strain MRC1, hits give low values",0.974
same,normalized growth,[7],0.988
same,normalized growth,"S. cerevisiae deletion strains, locus YDL134C, strain PPH21, hits give low values",0.982
same,normalized growth,"S. cerevisiae deletion strains, locus YDR150W, strain NUM1, hits give low values",0.982
same,normalized growth,"S. cerevisiae deletion strains, locus YEL061C, strain CIN8, hits give low values",0.992
same,normalized growth,"S. cerevisiae deletion strains, locus YGR078C, strain PAC10, hits give low values",1.03
same,normalized growth,[8],0.968
same,normalized growth,"S. cerevisiae deletion strains, locus YHR087W, strain rtc3, hits give low values",1.04
same,normalized growth,"S. cerevisiae deletion strains, locus YJL187C, strain SWE1, hits give low values",1
same,normalized growth,"S. cerevisiae deletion strains, locus YJR043C, strain POL32, hits give low values",0.996
same,normalized growth,[1],0.969
same,normalized growth,"S. cerevisiae deletion strains, locus YLR039C, strain RIC1, hits give low values",0.869
same,normalized growth,"S. cerevisiae deletion strains, locus YLR058C, strain SHM2 (second series), hits give low values",0.998
same,normalized growth,"S. cerevisiae deletion strains, locus YLR085C, strain ARP6, hits give low values",0.992
same,normalized growth,"S. cerevisiae deletion strains, locus YLR262C, strain YPT6, hits give low values",0.938
same,normalized growth,"S. cerevisiae deletion strains, locus YML094W, strain GIM5, hits give low values",1.01
same,normalized growth,"S. cerevisiae deletion strains, locus YMR219W, strain ESC1, hits give low values",0.994
same,normalized growth,"S. cerevisiae deletion strains, locus YMR263W, strain SAP30, hits give low values",1.01
same,normalized growth,[2],1.19
same,normalized growth,[3],0.989
same,normalized growth,"S. cerevisiae deletion strains, locus YNL153C, strain GIM3, hits give low values",1.01
same,normalized growth,"S. cerevisiae deletion strains, locus YNL298W, strain CLA4 (second series), hits give low values",0.985
same,normalized growth,[4],0.982
same,normalized growth,"S. cerevisiae deletion strains, locus YNR030W, strain Alg12, hits give low values",1
same,normalized growth,[5],1.02
same,normalized growth,[6],0.981
same,normalized growth,"S. cerevisiae deletion strains, locus YPR135W, strain CTF4, hits give low values",0.915
same,normalized growth,"S. cerevisiae strains, strain wild type, hits give low values",0.979
